HEK293 viab – GF-AFC viability counterscreen for inhibitors of alpha-synuclein gene (SNCA) expression; HEK-293-SNCA-luc viability, GF-AFC fluorescence, 24 h; Potency, µM (series often up to 57.1 µM), for the others: at the highest dose activity change, negative = cytotoxicity, actives largely listed as cytotoxic; hit rate 0.12% among 150,000; AID 1671193, 2021;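 note: potency is the fitted concentration of half-maximal effect; 0% = DMSO-treated cells and -100% = medium-only wells without cells; nearly all actives have a fitted effect of over 30% in size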
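HEK-293-SNCA-luc cells (1500/well) plated 24 h, then exposed 24 h to a dilution series; GF-AFC added 30 min at 37C, fluorescence 405/540 nm; normalised to medium-only and DMSO wells, Hill fit.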
SNCA expr inhib – Primary qHTS assay for inhibitors of alpha-synuclein gene (SNCA) expression; AID 1671194, 2021; Potency, µM (doses to about 57.2 µM), without a hit: top-dose activity change, negative = inhibition, hits mostly inhibitors; HEK-293 SNCA-luciferase knock-in, luminescence, 24 h; hit rate 0.17% among 140,000;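 note: potency is the fitted concentration of half-maximal effect; plate controls were DMSO cells for no effect and cell-free wells for full effect; nearly all actives have a fitted effect of over 45% in size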
HEK cytotox – Cytotoxic Profiling in HEK 293 Cell Line of Diverse Libraries Using Quantitative High-Throughput Screening; hit rate 6.6% among 94,000; Potency, µM (doses to about 115 µM), for inactives: at the highest dose activity change, negative = cytotoxicity, hits mostly inhibitors; AID 1345083, 2018; HEK 293 viability, ATP luminescence (CellTiter-Glo), 48-72 h; note: potency is the fitted concentration of half-maximal effect; nearly all actives have a fitted effect of over 60% in size
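250 HEK 293 cells/well; compound by pintool; incubated 48 or 72 hr at 37 degree Celsius; CellTiter-Glo added, 10 min RT, luminescence imaged.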
NIH3T3 tox – Cytotoxic Profiling in NIH 3T3 Cell Line of Diverse Libraries Using Quantitative High-Throughput Screening; NIH 3T3 viability, CellTiter-Glo ATP luminescence, 48-72 h; Potency, µM (highest dose often 96.7 µM), for inactives: at the top dose activity change, negative = cytotoxicity, actives largely listed as inhibitors; hit rate 4.3% among 94,000; note: potency is the fitted concentration of half-maximal effect; nearly all actives have a fitted effect of over 55% in size
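Cytotoxicity was measured by CellTiter-Glo ATP luminescence after 48 or 72 h compound exposure at 37 °C. Mouse NIH 3T3 fibroblasts were seeded at 400 cells/well and dosed by 23 nL pin transfer.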
IP6K1 inhibitor – Primary qHTS assay for small molecule inhibitors of Inositol hexaphosphate kinase 1 (IP6K1); Inositol hexakisphosphate kinase 1 (Homo sapiens), Q92551; IP6K1 kinase, ADP-Glo luminescence, 2 h; hits give low values; activity change, % (series mostly up to about 58 µM); hit rate 0.81% among 140,000; AID 1645851, 2021; in the data active = activity change below about -25%
Target sequence (Q92551 whole entry, looked up): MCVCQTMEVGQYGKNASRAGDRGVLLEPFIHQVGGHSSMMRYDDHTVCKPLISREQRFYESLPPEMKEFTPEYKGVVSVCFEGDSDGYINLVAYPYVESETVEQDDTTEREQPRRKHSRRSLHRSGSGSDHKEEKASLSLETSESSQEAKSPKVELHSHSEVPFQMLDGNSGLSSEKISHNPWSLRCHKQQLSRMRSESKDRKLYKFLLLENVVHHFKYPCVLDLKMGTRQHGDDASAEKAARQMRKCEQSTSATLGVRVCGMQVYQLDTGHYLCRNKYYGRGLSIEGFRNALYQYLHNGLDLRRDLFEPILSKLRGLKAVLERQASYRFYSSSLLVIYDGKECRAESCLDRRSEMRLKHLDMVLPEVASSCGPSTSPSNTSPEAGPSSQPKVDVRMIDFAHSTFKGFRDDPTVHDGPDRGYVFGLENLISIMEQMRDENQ
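ADP-Glo luminescence measures ADP made by human IP6K1 during a 2 h RT reaction with ATP/IP6 (mix at 1.3 mM/130 uM); top library doses 57.5 and 19.1 uM final.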
FLuc inh – Firefly luciferase inhibition profiling of diverse chemical library using quantitative high-throughput screening. Luciferin 4-monooxygenase (Photinus pyralis), P08659. purified P. pyralis luciferase, luminescence, biochemical. Potency, µM (series often up to 115 µM), usual class: inhibitors. hit rate 2.5% among 76,000. AID 1347043, 2019; note: potency is the fitted concentration of half-maximal effect; nearly all actives have a fitted effect of over 65% in size
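Cell-free enzyme assay, 10nM P. pyralis luciferase, luciferin and ATP each at 10uM. Inhibition profiled over a 6-point titration, read as luminescence.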
The depositor's hits bear a star; [ ] = dose if it differs, or a comment. The list is not random: actives were taken first. Their share in the collection is about 7.3%. Unless noted, calls come from the whole dose curve; as a rule, active = well fitted curve in the direction sought with a large enough effect; inconclusive = small, poorly fitted or top-dose-only effect, or another doubt; inactive = no such curve, though single readings can be large; an effect the other way counts as inactive or inconclusive. Unless noted, % is set by controls: 0 for no effect and ±100 for the full control effect.

Results for COc1ccc(CNC(=O)c2cc(C3CC3)nc3c2c(C)nn3-c2cccc(Cl)c2C)cc1 ?
HEK293 viab: 4.8%; SNCA expr inhib: 0.1%; IP6K1 inhibitor: 3.7

Results for CC(C)C[C@H](CO)NC(=O)C[C@@H]1c2nc(-c3cccnc3)sc2C[C@@H]2[C@](C)(CO)[C@H](O)CC[C@]21C ?
HEK293 viab: -5.1%; SNCA expr inhib: 6.0%; HEK cytotox: 3.1%; NIH3T3 tox: inconclusive; IP6K1 inhibitor: -11.9; FLuc inh: inactive

How did O=C(Nc1cccc(F)c1)N1Cc2[nH]cnc2C[C@H]1c1nc(-c2ccc(Cl)cc2)no1 do in these assays?
HEK293 viab: inconclusive; SNCA expr inhib: -8.9%; HEK cytotox: 79.4µM*; NIH3T3 tox: inconclusive; IP6K1 inhibitor: 12.5; FLuc inh: 39.8µM*

Results for O=C(c1ccccc1F)N1CCC(C(=O)N2CCC(c3nc4ncccc4[nH]3)CC2)C1 (configuration not stated) ?
HEK293 viab: 6.6%; SNCA expr inhib: -1.8%; HEK cytotox: -16.9%; NIH3T3 tox: -5.0%; IP6K1 inhibitor: 3.0

What do the screens show for `COc1ccccc1Nc1ccnc(N2CCCC(C(=O)NCc3cccc(Cl)c3)C2)n1` (configuration not stated)?
HEK293 viab: -1.4%[12.5 µM]; SNCA expr inhib: -12.7%; HEK cytotox: inconclusive; NIH3T3 tox: 12.6µM*; IP6K1 inhibitor: 4.6

How did CSc1ccc(-c2cccc(C(=O)NCC(=O)NCc3ccc4c(c3)OCO4)c2)cc1 do in these assays?
HEK293 viab: -17.8%; SNCA expr inhib: -4.9%; HEK cytotox: inconclusive; NIH3T3 tox: -33.8%; IP6K1 inhibitor: 0.2

Results for COc1ccc(CC(=O)NCc2ccc3c(c2)CCN3C(=O)c2ccc(Cl)cc2)cc1 ?
HEK293 viab: 3.6%; SNCA expr inhib: -2.9%; IP6K1 inhibitor: -11.5

How did Cc1cnc(C2CCC2)n1C1CCN(C(=O)C2(c3ccccc3)CC2)CC1 do in these assays?
HEK293 viab: -6.4%; SNCA expr inhib: -6.7%; HEK cytotox: -21.0%; NIH3T3 tox: -16.3%; IP6K1 inhibitor: 20.2; FLuc inh: inactive

Results for COc1cccc(CNC(=O)c2cc(-c3cccc(C(F)(F)F)c3)c3nncn3n2)c1 ?
HEK293 viab: -20.9%; SNCA expr inhib: 8.7%; HEK cytotox: inconclusive; NIH3T3 tox: -12.5%; IP6K1 inhibitor: 3.5

What do the screens show for `COc1ncccc1-c1cnc2[nH]cc(CC(=O)Nc3nc(C)cs3)c2c1`?
HEK293 viab: -27.8%[87.6 µM]; SNCA expr inhib: 13.3%[87.6 µM]; HEK cytotox: 35.5µM*; NIH3T3 tox: 31.6µM*; IP6K1 inhibitor: -17.2; FLuc inh: inactive

Results for CCc1cccc(C)c1NC(=O)Cn1nc2n(c1=O)CCCCC2 ?
HEK293 viab: 2.3%; SNCA expr inhib: -19.5%; HEK cytotox: 0.4%; NIH3T3 tox: -1.6%; IP6K1 inhibitor: 11.1; FLuc inh: inactive

What do the screens show for `Cc1cc(NC(=O)Cc2c[nH]c3ncc(-c4ccccc4C)cc23)n(C)n1`?
HEK293 viab: -11.5%[87.6 µM]; SNCA expr inhib: -27.2%[87.6 µM]; HEK cytotox: inconclusive; NIH3T3 tox: inconclusive; IP6K1 inhibitor: -14.8; FLuc inh: inactive

How did O=C(NC1CCN(c2nccc(Nc3ccccc3F)n2)CC1)c1ccc(F)cc1 do in these assays?
HEK293 viab: -20.1%[12.5 µM]; SNCA expr inhib: inconclusive; HEK cytotox: inconclusive; NIH3T3 tox: 35.5µM*; IP6K1 inhibitor: -5.8

Results for Cc1nnc(-c2cc(-c3cnn(C)c3)ccn2)n1Cc1ccccc1 ?
HEK293 viab: -10.0%[87.6 µM]; SNCA expr inhib: 18.6%[87.6 µM]; HEK cytotox: -15.2%[172 µM]; NIH3T3 tox: 44.7µM*; IP6K1 inhibitor: -12.3; FLuc inh: inactive
